# Results as given in PubChem BioAssay (EPA / NIEHS).
# Results filed as inconclusive are left out. The source holds several records for some structures; these can differ, active in one and inactive in another. Active and inactive are the calls of the source. The calls were made as follows, unless noted: active = hit-call score of the fitted dose curve at least 0.9, where 1 is the maximum; inconclusive = response in the unintended direction; inactive = score below 0.9.
# How the values were obtained:
# [1] = target: human CYP2C8, CYP2C8 (gene 1558) (UniProt P10632); assay: NVS_ADME_hCYP2C8: NovaScreen (NVS) CYP450-related Enzyme Activity (ADME) Assay for human CYP2C8 (AID 2283104; active = hit-call score of the fitted dose curve at least 0.9, where 1 is the maximum; inactive = score below 0.9)
# Procedure, shortened: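 Recombinant human CYP2C8 with fluorogenic substrate, 0.5 h, fluorescence intensity; signal loss fitted versus acetonitrile. Screened in duplicate at 10 uM, then actives run in concentration-response up to 20 uM.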
# [2] = target: human CYP2C9, CYP2C9 (gene 1559) (UniProt P11712); assay: NVS_ADME_hCYP2C9: NovaScreen (NVS) CYP450-related Enzyme Activity (ADME) Assay for human CYP2C9 (AID 2283108)
# Procedure, shortened: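 Fluorescence readout of CYP2C9 activity (SF9-expressed human enzyme) at 0.75 h. The primary screen used 10 uM in duplicate, with concentration-response follow-up for actives; acetonitrile was the negative control.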
# [3] = target: human CYP4F12, CYP4F12 (gene 66002) (UniProt Q9HCS2); assay: NVS_ADME_hCYP4F12: NovaScreen (NVS) CYP450-related Enzyme Activity (ADME) Assay for human CYP4F12 (AID 2283111)
# Procedure, shortened: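 Cell-free fluorescence assay of recombinant human CYP4F12 activity on a specific substrate, read 0.5 h after dosing. Primary screen in duplicate at 10 uM, then concentration series for actives; loss of signal fitted against acetonitrile negative control.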
# [4] = target: rat CYP2A2, Cyp2a2 (gene 24895) (UniProt P15149); assay: NVS_ADME_rCYP2A2: NovaScreen (NVS) CYP450-related Enzyme Activity (ADME) Assay for rat CYP2A2 (AID 2283116)
# Procedure, shortened: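 Cell-free recombinant rat CYP2A2 activity with fluorogenic substrate, fluorescence read 0.2 h after dosing. Chemicals screened at 10 uM in duplicate, hits then run in concentration-response up to 20 uM; signal loss versus acetonitrile baseline.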
# rat CYP3A1, gene 25642 = assay: NVS_ADME_rCYP3A1: NovaScreen (NVS) CYP450-related Enzyme Activity (ADME) Assay for rat CYP3A1 (AID 2283126)
# Procedure, shortened: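 Cell-free recombinant CYP assay with fluorescent substrate, read 0.5 h after dosing. Screened at 10 uM in duplicate, hits at up to 20 uM in concentration-response; loss of signal versus acetonitrile baseline.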
# [5] = target: Cytochrome P450 2C19 (Homo sapiens) (UniProt P33261); assay: NVS_ADME_hCYP2C19: NovaScreen (NVS) CYP450-related Enzyme Activity (ADME) Assay for human CYP2C19 (AID 2283113);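 as to AC50: potency for inhibition seen as loss of fluorescent signal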
# Procedure, shortened: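 Cell-free recombinant human CYP2C19 from insect cells, fluorescent substrate; activity read by fluorescence intensity 1 h after dosing. Primary screen in duplicate at 10 uM; actives retested in concentration series. Signal loss versus acetonitrile negative control.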
# [6] = target: human CYP2D6, CYP2D6 (gene 1565) (UniProt P10635); assay: NVS_ADME_hCYP2D6: NovaScreen (NVS) CYP450-related Enzyme Activity (ADME) Assay for human CYP2D6 (AID 2283107)
# Procedure, shortened: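 Cell-free assay using recombinant human CYP2D6 expressed in insect cells, with a fluorogenic substrate read after 1 h. Primary screen in duplicate at 10 uM; actives followed up in concentration series. Loss of signal fitted relative to acetonitrile.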
# [7] = target: Cytochrome P450 3A4 (Homo sapiens) (UniProt P08684); assay: NVS_ADME_hCYP3A4: NovaScreen (NVS) CYP450-related Enzyme Activity (ADME) Assay for human CYP3A4 (AID 2283110)
# Procedure, shortened: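 Compounds were first screened in duplicate at 10 uM against recombinant CYP3A4 produced in insect cells, then actives were run in concentration series. Enzyme activity was measured by fluorescence after 0.33 hour, with acetonitrile as baseline.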
# [8] = target: rat CYP2D2, Cyp2d26 (gene 25053) (UniProt P10634); assay: NVS_ADME_rCYP2D2: NovaScreen (NVS) CYP450-related Enzyme Activity (ADME) Assay for rat CYP2D2 (AID 2283124)
# Procedure, shortened: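 Recombinant rat CYP2D2 in a cell-free fluorogenic activity assay, fluorescence read 0.75 h after dosing. Primary screen in duplicate at 10 uM; actives re-run singly in concentration-response to 20 uM, relative to acetonitrile.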
# [9] = target: human Acetylcholinesterase (AChE), ACHE (gene 43) (UniProt P22303); assay: NVS_ENZ_hAChE: NovaScreen (NVS) Enzymatic Assay for human Acetylcholinesterase (AChE) (AID 2283129)
# Procedure, shortened: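 Cell-free colorimetric enzyme-activity assay; compounds read 0.33 hour after dosing, loss of signal vs DMSO baseline. Primary screen in duplicate at 25 uM single concentration, with active compounds retested in concentration series.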
# rat CYP2C6, gene 293989 = assay: NVS_ADME_rCYP2C6: NovaScreen (NVS) CYP450-related Enzyme Activity (ADME) Assay for rat CYP2C6 (AID 2283120)
# Procedure, shortened: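 Cell-free recombinant rat CYP2C6 with fluorogenic substrate, read by fluorescence 1 h after dosing; acetonitrile as negative control. Primary screen at 10 uM in duplicate, actives then in concentration-response up to 20 uM.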
# [10] = target: rat CYP3A2, Cyp3a2 (gene 266682) (UniProt P05183); assay: NVS_ADME_rCYP3A2: NovaScreen (NVS) CYP450-related Enzyme Activity (ADME) Assay for rat CYP3A2 (AID 2283128)
# Procedure, shortened: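 Cell-free rat CYP3A2 enzyme assay with fluorescent substrate, read 0.5 h after dosing. Primary duplicate screen at 10 uM; actives run in concentration-response up to 20 uM, relative to acetonitrile baseline.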
# [11] = target: rat CYP2C13, Cyp2c13 (gene 171521) (UniProt P20814); assay: NVS_ADME_rCYP2C13: NovaScreen (NVS) CYP450-related Enzyme Activity (ADME) Assay for rat CYP2C13 (AID 2283121)
# Procedure, shortened: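 Recombinant rat CYP2C13 with fluorogenic substrate, 0.75 h cell-free incubation; primary screen in duplicate at 10 uM, actives followed in concentration series. Fluorescence loss relative to acetonitrile control indicates inhibition.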
# human CYP2D6, CYP2D6 (gene 1565), sequence (P10635 whole entry, looked up): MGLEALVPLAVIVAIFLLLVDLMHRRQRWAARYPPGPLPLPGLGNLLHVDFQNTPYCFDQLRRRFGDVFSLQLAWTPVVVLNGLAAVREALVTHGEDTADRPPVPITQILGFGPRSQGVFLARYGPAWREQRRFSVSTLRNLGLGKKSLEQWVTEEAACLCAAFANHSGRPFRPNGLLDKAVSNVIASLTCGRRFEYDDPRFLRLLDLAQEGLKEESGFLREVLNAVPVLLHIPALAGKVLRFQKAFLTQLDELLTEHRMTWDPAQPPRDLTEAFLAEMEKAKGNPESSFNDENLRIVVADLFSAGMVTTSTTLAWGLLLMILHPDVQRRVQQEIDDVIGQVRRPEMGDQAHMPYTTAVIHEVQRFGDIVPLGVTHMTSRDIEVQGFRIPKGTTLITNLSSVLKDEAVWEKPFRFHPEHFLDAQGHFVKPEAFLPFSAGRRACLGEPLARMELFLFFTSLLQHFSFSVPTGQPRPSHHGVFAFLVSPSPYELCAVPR
# human CYP2C9, CYP2C9 (gene 1559), sequence (P11712 whole entry, looked up): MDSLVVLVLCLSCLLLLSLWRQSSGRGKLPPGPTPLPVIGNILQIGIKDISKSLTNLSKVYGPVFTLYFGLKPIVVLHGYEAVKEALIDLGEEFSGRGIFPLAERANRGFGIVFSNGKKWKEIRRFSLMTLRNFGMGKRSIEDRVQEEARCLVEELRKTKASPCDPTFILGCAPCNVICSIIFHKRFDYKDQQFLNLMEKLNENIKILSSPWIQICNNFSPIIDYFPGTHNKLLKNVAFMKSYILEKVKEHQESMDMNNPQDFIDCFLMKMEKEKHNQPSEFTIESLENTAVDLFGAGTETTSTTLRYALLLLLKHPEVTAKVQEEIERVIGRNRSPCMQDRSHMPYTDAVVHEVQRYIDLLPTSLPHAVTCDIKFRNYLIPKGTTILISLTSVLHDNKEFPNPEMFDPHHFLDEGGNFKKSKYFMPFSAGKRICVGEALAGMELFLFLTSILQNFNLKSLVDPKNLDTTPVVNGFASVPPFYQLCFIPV
# human CYP2C8, CYP2C8 (gene 1558), sequence (P10632 whole entry, looked up): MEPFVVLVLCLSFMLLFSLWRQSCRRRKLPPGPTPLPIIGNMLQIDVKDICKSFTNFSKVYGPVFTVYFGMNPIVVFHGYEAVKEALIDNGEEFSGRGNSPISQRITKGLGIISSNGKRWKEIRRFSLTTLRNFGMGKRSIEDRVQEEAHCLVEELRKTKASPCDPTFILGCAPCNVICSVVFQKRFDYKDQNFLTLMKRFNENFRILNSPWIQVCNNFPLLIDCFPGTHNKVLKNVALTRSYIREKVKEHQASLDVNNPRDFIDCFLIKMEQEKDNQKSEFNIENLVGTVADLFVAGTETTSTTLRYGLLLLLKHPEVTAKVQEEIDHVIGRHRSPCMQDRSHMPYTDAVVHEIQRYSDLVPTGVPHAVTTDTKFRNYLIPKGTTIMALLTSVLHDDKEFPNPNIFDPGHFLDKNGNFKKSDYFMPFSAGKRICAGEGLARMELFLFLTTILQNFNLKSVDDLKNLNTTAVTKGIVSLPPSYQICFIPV
# rat CYP2D2, Cyp2d26 (gene 25053), sequence (P10634 whole entry, looked up): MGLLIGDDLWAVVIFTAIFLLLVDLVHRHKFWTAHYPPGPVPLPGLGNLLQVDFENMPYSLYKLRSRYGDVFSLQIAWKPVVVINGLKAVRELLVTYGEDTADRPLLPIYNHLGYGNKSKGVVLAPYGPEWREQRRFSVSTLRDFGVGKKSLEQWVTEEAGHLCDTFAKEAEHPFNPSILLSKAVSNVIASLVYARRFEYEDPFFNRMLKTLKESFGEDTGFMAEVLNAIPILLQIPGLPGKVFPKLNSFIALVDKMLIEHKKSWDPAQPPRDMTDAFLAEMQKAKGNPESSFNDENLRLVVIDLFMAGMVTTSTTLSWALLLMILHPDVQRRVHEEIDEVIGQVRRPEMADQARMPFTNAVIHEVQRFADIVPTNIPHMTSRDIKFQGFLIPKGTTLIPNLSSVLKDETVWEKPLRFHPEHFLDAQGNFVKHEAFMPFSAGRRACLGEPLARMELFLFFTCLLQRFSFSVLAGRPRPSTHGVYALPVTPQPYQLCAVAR
# rat CYP2C13, Cyp2c13 (gene 171521), sequence (P20814 whole entry, looked up): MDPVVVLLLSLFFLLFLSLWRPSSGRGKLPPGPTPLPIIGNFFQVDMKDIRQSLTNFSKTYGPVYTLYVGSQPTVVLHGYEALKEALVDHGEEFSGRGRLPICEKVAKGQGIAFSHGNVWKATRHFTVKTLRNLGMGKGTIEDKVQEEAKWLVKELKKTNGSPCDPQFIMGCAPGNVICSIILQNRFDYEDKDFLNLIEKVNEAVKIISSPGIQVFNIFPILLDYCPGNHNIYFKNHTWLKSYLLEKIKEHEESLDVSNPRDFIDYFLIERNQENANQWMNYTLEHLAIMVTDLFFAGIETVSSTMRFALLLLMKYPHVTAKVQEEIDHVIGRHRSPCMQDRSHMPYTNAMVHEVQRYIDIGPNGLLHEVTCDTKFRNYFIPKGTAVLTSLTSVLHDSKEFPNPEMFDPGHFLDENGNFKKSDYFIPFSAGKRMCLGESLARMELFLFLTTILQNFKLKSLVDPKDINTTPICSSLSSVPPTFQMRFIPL
# Cytochrome P450 3A4 (Homo sapiens), sequence (P08684 whole entry, looked up): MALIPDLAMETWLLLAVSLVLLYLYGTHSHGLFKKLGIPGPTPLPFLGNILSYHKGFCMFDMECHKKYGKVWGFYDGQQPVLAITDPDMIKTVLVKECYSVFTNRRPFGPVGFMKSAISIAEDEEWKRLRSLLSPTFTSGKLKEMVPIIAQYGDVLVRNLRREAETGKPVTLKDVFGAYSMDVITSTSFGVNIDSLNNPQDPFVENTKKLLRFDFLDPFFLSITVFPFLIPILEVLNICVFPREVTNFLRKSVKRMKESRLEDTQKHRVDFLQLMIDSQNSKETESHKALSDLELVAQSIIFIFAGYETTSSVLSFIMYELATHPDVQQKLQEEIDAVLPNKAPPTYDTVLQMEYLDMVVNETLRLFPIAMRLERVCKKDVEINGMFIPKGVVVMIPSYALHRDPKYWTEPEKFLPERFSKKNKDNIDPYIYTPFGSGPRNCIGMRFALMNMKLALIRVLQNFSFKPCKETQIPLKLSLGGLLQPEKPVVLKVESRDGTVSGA
# human Acetylcholinesterase (AChE), ACHE (gene 43), sequence (P22303 whole entry, looked up): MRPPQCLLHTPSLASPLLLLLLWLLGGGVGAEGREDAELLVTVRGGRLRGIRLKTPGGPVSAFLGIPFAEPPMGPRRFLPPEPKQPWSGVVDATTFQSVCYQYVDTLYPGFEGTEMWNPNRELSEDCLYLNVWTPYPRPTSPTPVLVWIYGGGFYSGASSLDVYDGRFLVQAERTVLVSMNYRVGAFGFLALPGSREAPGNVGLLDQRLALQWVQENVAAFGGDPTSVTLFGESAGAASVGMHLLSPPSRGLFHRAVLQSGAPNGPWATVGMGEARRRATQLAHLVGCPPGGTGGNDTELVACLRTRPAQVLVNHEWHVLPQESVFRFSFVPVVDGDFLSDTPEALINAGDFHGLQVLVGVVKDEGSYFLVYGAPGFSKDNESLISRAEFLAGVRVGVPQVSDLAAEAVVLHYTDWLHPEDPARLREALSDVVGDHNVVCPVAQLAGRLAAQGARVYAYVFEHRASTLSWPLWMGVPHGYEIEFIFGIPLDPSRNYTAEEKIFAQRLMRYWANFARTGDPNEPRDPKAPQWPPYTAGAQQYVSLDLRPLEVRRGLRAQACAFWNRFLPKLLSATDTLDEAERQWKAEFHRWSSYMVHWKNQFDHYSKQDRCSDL
# rat CYP3A2, Cyp3a2 (gene 266682), sequence (P05183 whole entry, looked up): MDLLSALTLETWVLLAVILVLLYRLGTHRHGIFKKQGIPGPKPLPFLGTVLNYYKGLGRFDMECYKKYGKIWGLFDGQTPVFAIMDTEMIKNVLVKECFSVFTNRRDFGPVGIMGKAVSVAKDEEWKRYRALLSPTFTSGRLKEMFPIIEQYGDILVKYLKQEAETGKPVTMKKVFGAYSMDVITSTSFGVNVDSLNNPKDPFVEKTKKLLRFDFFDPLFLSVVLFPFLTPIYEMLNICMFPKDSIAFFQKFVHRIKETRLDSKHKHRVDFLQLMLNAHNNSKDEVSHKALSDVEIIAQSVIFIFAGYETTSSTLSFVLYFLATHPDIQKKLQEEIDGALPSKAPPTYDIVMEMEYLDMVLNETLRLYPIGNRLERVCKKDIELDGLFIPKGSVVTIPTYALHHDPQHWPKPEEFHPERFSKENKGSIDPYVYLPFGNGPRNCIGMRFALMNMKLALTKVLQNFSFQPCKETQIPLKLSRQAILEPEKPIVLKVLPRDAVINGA
# rat CYP2A2, Cyp2a2 (gene 24895), sequence (P15149 whole entry, looked up): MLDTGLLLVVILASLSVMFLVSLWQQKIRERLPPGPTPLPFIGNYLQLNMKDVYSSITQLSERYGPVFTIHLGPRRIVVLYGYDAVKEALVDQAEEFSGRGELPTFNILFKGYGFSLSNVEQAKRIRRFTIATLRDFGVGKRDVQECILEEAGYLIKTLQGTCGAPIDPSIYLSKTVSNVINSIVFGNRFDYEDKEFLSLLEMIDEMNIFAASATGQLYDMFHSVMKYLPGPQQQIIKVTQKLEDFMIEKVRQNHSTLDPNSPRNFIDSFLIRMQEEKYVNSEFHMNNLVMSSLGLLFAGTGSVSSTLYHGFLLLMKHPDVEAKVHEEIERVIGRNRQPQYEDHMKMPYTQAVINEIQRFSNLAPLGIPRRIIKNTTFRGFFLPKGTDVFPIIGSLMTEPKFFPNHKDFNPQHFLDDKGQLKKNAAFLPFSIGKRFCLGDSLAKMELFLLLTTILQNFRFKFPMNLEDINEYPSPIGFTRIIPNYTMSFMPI
structure (smiles),measurement,setting,value
O=C(O)C(F)(F)C(F)(F)C(F)(F)C(F)(F)C(F)(F)C(F)(F)C(F)(F)F,outcome,[1],inactive
same,AC50,[2],0.237 µM (active)
same,outcome,[2],inactive
same,outcome,[3],inactive
same,AC50,[4],2.68 µM (active)
same,outcome,"rat CYP3A1, gene 25642",inactive
O=C(O)COc1ccc(Cl)cc1Cl,AC50,[5],10 µM (active)
[2H]C1([2H])[n+]2ccccc2-c2cccc[n+]2C1([2H])[2H],AC50,[6],2.03 µM (active)
same,AC50,[7],2.25 µM (active)
same,AC50,[8],10 µM (active)
same,outcome,[9],inactive
CNC(=O)CSP(=S)(OC)OC,outcome,[6],inactive
same,AC50,[5],2.73 µM (active)
same,AC50,"rat CYP2C6, gene 293989",4.77 µM (active)
same,AC50,[10],5.06 µM (active)
COC(=O)c1ccccc1S(=O)(=O)NC(=O)Nc1nc(C)nc(OC)n1,outcome,[6],inactive
same,AC50,[5],5 µM (active)
CCC(C)(NC(=O)c1cc(Cl)c(C)c(Cl)c1)C(=O)CCl (centres undefined),outcome,[5],inactive
same,outcome,[11],inactive
